Most compounds without a hit are left out; they make up all but 7.6% or so of the library.
MCF10A rerep = DNA re-replication induction in MCF 10a cells; Potency, µM (titrated, usually from 46.1 µM), for inactives: top-dose activity, positive = re-replication, hits mostly activators; 350,000 compounds, 2.9% hits; MCF 10A DNA re-replication, Hoechst nuclear intensity, 48 h; further: potency means the concentration at half of the fitted maximal effect; % of control where 0% means no effect; nearly all actives have a fitted effect of over 50% in size
KCNH2 3.1 block = blocks the human KCNH2 3.1 channel isoform; 340,000 compounds, 0.95% hits; AID 720553; U2OS KCNH2 3.1, thallium flux FluxOr; stronger effect = lower value; activity change, % (tested at about 1.8 µM);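 active means maximum activity change below -70%; inconclusive means maximum activity change from -70% to -50%; inactive means maximum activity change above -50%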;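 further: thallium influx rate constant from kinetic fluorescence after stimulation buffer; on the % scale 0 is the no-effect control and ±100 the full control effect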
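U2OS cells transduced with KCNH2 3.1 mutant virus (1.77 x 10^8 /mL, 4 h), plated overnight at 37 C, loaded 45 min with FluxOr dye plus Red40 quencher. Thallium flux rate constant from kinetic reads after stimulation buffer, normalised to controls.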
SW480 rerep = DNA re-replication induction in SW480 cells; Potency, µM (series often up to 46.1 µM), for the others: at the highest dose re-replication activation, usual class: activators; SW480 DNA re-replication, Hoechst DNA content imaging, 48 h; 340,000 compounds, 1.8% hits; further: potency means the concentration at half of the fitted maximal effect; % of control where 0% means no effect; nearly all actives have a fitted effect of over 55% in size
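Hoechst fluorescence of nuclei (405 nm excitation, 500-530 nm emission) measured by plate-scanning imager after 48 hr compound exposure at 37 C; re-replication scored as increased number of nuclei with elevated intensity.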
KB-V1 MDR tox = KB-V1 MDR subline cytotoxicity | KB-V1 MDR cells viability, CellTiter-Glo, 72 h | AID 1347076 | 400,000 compounds, 3.4% hits | Potency, µM (doses to about 46.1 µM), most hits filed as cytotoxic; further: potency means the concentration at half of the fitted maximal effect; on the % scale 0 is the no-effect control and ±100 the full control effect; nearly all actives have a fitted effect of over 60% in size
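KB-V1 cells (P-gp-expressing MDR subline of KB-3-1) in phenol-red-free DMEM with 10% FBS were exposed to library compounds over a concentration series for 72 h at 37 degrees C. Viability read by CellTiter-Glo luminescence; concentration-effect curves fitted after normalization.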
KCNH2 WT inh = inhibitors of human wildtype KCNH2 potassium channel. U2OS, BacMam KCNH2, thallium flux FluxOr; stronger effect = lower value. AID 720551. activity change, % at 1.84 µM. 340,000 compounds, 0.37% hits. Q12809;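 active means maximum activity change below -70%; inconclusive means maximum activity change between -70% and -50%; inactive means maximum activity change above -50%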; further: on the % scale 0 is the no-effect control and ±100 the full control effect
Target sequence (Q12809 whole entry, looked up): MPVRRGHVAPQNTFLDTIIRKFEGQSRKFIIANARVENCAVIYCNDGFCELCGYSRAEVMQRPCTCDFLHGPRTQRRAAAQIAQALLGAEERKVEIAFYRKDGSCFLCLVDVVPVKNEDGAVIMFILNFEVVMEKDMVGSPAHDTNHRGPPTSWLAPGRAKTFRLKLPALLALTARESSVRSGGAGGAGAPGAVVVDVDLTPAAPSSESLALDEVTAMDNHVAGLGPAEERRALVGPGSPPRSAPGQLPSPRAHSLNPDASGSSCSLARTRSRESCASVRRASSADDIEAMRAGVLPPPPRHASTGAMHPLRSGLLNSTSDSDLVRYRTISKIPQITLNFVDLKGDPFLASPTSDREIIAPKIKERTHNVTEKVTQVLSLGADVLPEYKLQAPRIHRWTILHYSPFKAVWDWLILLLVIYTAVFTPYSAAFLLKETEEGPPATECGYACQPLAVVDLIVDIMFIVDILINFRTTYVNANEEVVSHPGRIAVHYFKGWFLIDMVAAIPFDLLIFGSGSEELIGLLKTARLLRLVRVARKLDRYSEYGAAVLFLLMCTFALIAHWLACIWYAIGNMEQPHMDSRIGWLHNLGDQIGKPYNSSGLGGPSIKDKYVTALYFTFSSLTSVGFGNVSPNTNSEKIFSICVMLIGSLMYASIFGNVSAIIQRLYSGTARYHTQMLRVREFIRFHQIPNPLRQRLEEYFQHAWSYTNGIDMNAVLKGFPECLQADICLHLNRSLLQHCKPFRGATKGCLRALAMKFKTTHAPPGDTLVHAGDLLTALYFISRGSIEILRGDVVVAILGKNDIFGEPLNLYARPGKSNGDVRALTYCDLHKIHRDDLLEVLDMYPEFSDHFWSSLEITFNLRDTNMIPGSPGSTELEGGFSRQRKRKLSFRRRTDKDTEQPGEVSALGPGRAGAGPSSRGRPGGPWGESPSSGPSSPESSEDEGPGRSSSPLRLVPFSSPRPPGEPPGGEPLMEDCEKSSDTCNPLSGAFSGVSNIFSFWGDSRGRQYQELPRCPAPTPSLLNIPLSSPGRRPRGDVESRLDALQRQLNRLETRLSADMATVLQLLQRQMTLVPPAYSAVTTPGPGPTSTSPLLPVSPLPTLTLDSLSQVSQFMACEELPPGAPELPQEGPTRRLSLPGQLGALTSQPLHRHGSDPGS
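U2OS cells transduced with wild-type KCNH2 virus are loaded with FluxOr dye for 45 min, and thallium flux is measured in kinetic reads before and after stimulation buffer. Rate constants are normalized to DMSO controls.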
KB-3-1 cytotox = kills parental KB-3-1 adenocarcinoma cells. 400,000 compounds, 1.4% hits. Potency, µM (titrated, usually from 46.1 µM), actives largely listed as cytotoxic. KB-3-1 viability, CellTiter-Glo ATP luminescence, 72 h. AID 1347075; further: potency means the concentration at half of the fitted maximal effect; on the % scale 0 is the no-effect control and ±100 the full control effect; nearly all actives have a fitted effect of over 60% in size
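KB-3-1 parental drug-naive adenocarcinoma cells in DMEM/10% FBS, incubated 72 h at 37 C with pin-transferred compounds across a concentration series. Viability by CellTiter-Glo luminescence; concentration-response curves fitted after normalization.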
An asterisk follows results filed as active; i = inactive; u = inconclusive; x = not tested or not shown; [ ] = remark or other dose. Unless noted, the call rests on the fitted dose curve; in most records, active means well fitted curve in the direction sought with a large enough effect; inconclusive means small, poorly fitted or top-dose-only effect, or another doubt; inactive means no such curve, though single readings can be large; an effect the other way counts as inactive or inconclusive.

SMILES | MCF10A rerep | KCNH2 3.1 block | SW480 rerep | KB-V1 MDR tox | KCNH2 WT inh | KB-3-1 cytotox
O=C(c1ccc(Br)cc1)N1CCC2(CC1)NCCc1[nH]cnc12 | -1% | -87* | -3% | u | u | i
O=C(COc1ccccc1C(=O)NCC1CCCO1)Nc1ccc(Cl)cc1Cl (stereo not given) | 3% | 2 | 3% | u | -3 | i
COc1ccc(CCNC(=O)c2c(O)nc3c(C)cccn3c2=O)cc1OC | x | x | x | 6.5µM* | x | i
COC(=O)N/N=C/c1c(C)c(C(=O)c2ccc(F)cc2)n2ccccc12 | u | -38 | -28% | 23µM* | -9 | i
O=C(/C=C/c1ccc([N+](=O)[O-])cc1)c1cccs1 | 1% | -14 | u | i | 4 | i
Cc1cccc(C2=NN(c3ccccc3)[C@H](CO)[C@H]2c2ccc(Cl)cc2)c1 | 2.3µM* | 10 | 13µM* | u | 35 | u
CCN1CCN(c2ccc(S(=O)(=O)N3CCOCC3)cc2NC(=O)c2cccc([N+](=O)[O-])c2)CC1 | -16% | -9 | 2% | i | 11 | i
CCCCCc1c(-c2cccc(Cl)c2)ncn1CCc1ccccc1OC | x | x | x | u | x | i
O=C(Nc1ccc2c(c1)CCC2)c1ccc(F)cc1 | 3% | -8 | -2% | i | -14 | i
CC(C(=O)Nc1ccc(F)cc1Cl)N1CCN(S(=O)(=O)c2cccs2)CC1 (stereo not given) | u | -21 | -34% | i | 18 | i
CCNC(=O)[C@@H]1CCCN1C(=O)[C@H](CCCN=C(N)N)NC(=O)[C@H](CC(C)C)NC(=O)[C@@H](Cc1c[nH]c2ccccc12)NC(=O)[C@H](Cc1ccc(O)cc1)NC(=O)[C@H](CO)NC(=O)[C@H](Cc1c[nH]c2ccccc12)NC(=O)[C@H](Cc1cnc[nH]1)NC(=O)[C@@H]1CCC(=O)N1 | 30µM* | x | u | x | x | x
Cc1cccc(C)c1N=Cc1c(O)n(-c2nccs2)c(=O)c2ccccc12 | 3% | 2 | 1% | 23µM* | 11 | i
COc1ccc(-n2c(-c3ccc(Cl)cc3)c[nH]c2=S)cc1 | u | 4 | -2% | i | -9 | i
Cc1ccc2nc(/C(C#N)=C\c3ccc(N4CCOCC4)o3)[nH]c2c1 | -4% | 2 | 15% | u | -4 | i
CC#CC[N+](C)(C)CCCCCCCCCCCC | u | -13 | u | i | 1 | u
COc1ccc(S(=O)(=O)N(C)c2nc3ccccc3n3c(CC(C)C)nnc23)cc1 | 12µM* | -8 | 14% | u | 4 | i
CC(=O)N(C(C)=O)c1ncc2c([nH]c3ccccc32)c1C#N | -1% | 1 | -1% | 6.5µM* | -1 | i
COC(=O)C1=CNC=C(C(=O)OC)C1c1ccccc1Cl | u | 7 | u | i | -11 | i
Cc1cc(NC(=O)COC(=O)C2=NN(c3ccccc3)C(=O)CC2)c([N+](=O)[O-])cc1C | -1% | 15 | 0% | i | -6 | i
C#CC[N+](C)(C)CCCCCCCCCCCC | 26µM* | -1 | 12µM* | i | 1 | 2.1µM*
COC(=O)[C@@]1(Cc2ccc(F)cc2)[C@H]2c3cc(C(=O)N(C)C)n(Cc4ccsc4Br)c3C[C@H]2CN1C(=O)c1ccccc1 | x | x | x | 21µM* | x | u
CC(=O)c1oc2ccccc2c1N | 1% | -8 | -3% | i | -12 | i
COc1ccc(C(=O)C=CNNC(=O)c2ccc(Cl)cc2)cc1 | 5.8µM* | -35 | 3.7µM* | u | -3 | u
O=C(NCc1cccs1)C1Cc2c(-c3ccc(Cl)cc3)ccnc2O1 (stereo not given) | x | x | x | u | x | 2.1µM*
C[C@H](NC(=O)c1nc[nH]c1C(=O)NC(c1ccccc1)c1ccccc1)C(=O)OC(C)(C)C | 23% | 8 | -14% | 8.2µM* | 2 | u
SMILES | MCF10A rerep | KCNH2 3.1 block | SW480 rerep | KB-V1 MDR tox | KCNH2 WT inh | KB-3-1 cytotox
CC(=O)Nc1nc(-c2ccc3c(c2)CC(C)N3C(=O)C2CC2)c(C)s1 (stereo not given) | 27% | -2 | u | i | 18 | i
COc1ccc(CN2CCCC(C(=O)c3ccc(SC)cc3)C2)cc1Cn1cccn1 (stereo not given) | u | -82* | u | i | -96* | i
CC(C)C(NS(=O)(=O)c1c(Cl)cccc1Cl)C(=O)OCC(=O)c1c[nH]c2ccccc12 (stereo not given) | 13% | 7 | x | 21µM* | -1 | i
O=C(NCCNc1ccc([N+](=O)[O-])cc1C(F)(F)F)c1ccccc1 | -65% | u | 18% | 16µM* | 1 | i
CCCCC(=O)Nc1cccc(NC(=O)c2ccc(Br)o2)c1 | -1% | -9 | 1% | 12µM* | -3 | i
CCCCCCSc1ccc(-c2nc3cc(C)ccn3c2NC2CCCCC2)cc1 | 18µM* | -10 | 10% | u | -11 | u
CCOC(=O)c1cccc(NC(=O)/C=C/c2ccc3c(c2)OCO3)c1 | 9.2µM* | -8 | 3% | u | -4 | 10µM*
CC1(C)Cc2nc3sc4c(=O)[nH]cnc4c3cc2CS1 | 10% | 1 | -1% | i | -1 | i
CCn1c(SC(C)C(=O)Nc2ccc(C)cc2)nnc1-c1ccccc1 (stereo not given) | x | x | x | i | x | i
CC(C)c1cc(C(C)C)c(S(=O)(=O)NNC(=O)c2ccncc2)c(C(C)C)c1 | 0% | 4 | -129% | 15µM* | -12 | i
COc1cc(OC)cc(-c2c(-c3cccs3)c3cc(-c4cnc(N)nc4)ccc3n2C)c1 | 23µM* | -28 | u | u | -17 | u
COCn1c(-c2cccc(Br)c2)nc2ccccc21 | 16% | 8 | 27% | 18µM* | -2 | i
COc1ccc(-c2ccc3ncnc(NCc4cccs4)c3c2)cc1 | x | x | x | i | x | u
CCOC(=O)c1c(NC(=O)C(Sc2ccccc2)c2ccccc2)sc(C(=O)N(C)C)c1C (stereo not given) | u | -3 | u | 2.9µM* | -2 | u
Cc1ccccc1/C=C1\Sc2ccc(C(=O)N3CCN(c4ccccn4)CC3)cc2N(C)C1=O | 23µM* | -6 | 3% | u | 3 | i
CCOC(=O)c1c(C)[nH]c(C(=O)C(C)OC(=O)c2cccc(OCc3c(C)noc3C)c2)c1C (stereo not given) | 12% | -23 | u | i | -9 | i
COc1ccc(NC(=O)C2CCCN(C(=O)c3cnn(-c4ccccc4)c3-n3cccc3)C2)cc1 (stereo not given) | x | x | x | i | x | i
Cc1ccc(-c2nnc(NC(=O)c3ccc([N+](=O)[O-])o3)o2)c(C)c1 | u | -10 | 11% | u | -4 | u
